Source: PubChem BioAssay (NCI)
Compounds without any hit were thinned out: in the full panel of roughly 79,000, 15% have a hit. Unmarked numbers belong to inactive results. Calls of active or inactive are those of the source. Cut-off read from the data, not from the text of the source: active = growth inhibition above about 70%; inactive = the rest.

Experiment: NCI Yeast Anticancer Drug Screen. Data for the cln2 rad14 strain (AID 165);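 note: 0% = growth equal to vehicle treated cultures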
Settings: S. cerevisiae cln2 rad14 strain, at 5.0 µM (retest, dose inferred, filed as 0.5), hits give high values
Method in brief: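 Yeast carrying cln2 and rad14 alterations (cell cycle control and DNA damage repair) were exposed to compounds. Growth inhibition was measured against vehicle-treated controls.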

Compound | growth inhibition
Clc1ccc(-c2nc3ccc(Cl)cc3[nH]2)cc1 | 0%
O=C1c2ccccc2NC(=O)C2C1C(c1ccccc1)CC2(O)c1ccccc1 (stereo not given) | -14%
COc1ccc(CC2C(=O)NC(C)C(=O)N(C)C3Cc4ccc(cc4)Oc4cc(ccc4O)CC(C(=O)NC(C)C(=O)NC(C)C(=O)N2C)N(C)C3=O)cc1 (stereo not given) | 46%
O=C1c2cccnc2-c2nccc3c2c1nc1cc(Br)ccc13 | 28%
CCN(C(=O)O)c1ccc(/C=C/c2ccnc3ccccc23)cc1 | -26%
O=C(/C=C/c1cccc(Cl)c1)c1ccccc1 | 5%
O.O.O=C(O)C(O)C(O)C(OC1OC(CO)C(O)C(O)C1O)C(O)CO.O=C(O)C(O)C(O)C(OC1OC(CO)C(O)C(O)C1O)C(O)CO.[NH-]C1CCCCC1[NH-].[Pt+2] (stereo not given) | 2%
O=C(N=c1sc2ccccc2s1)N=c1sc2ccccc2s1 | -32%
Cc1ccsc1/C=N/Nc1ccc2ccccc2n1 | 47%
CC(C)(C)C1=NC(=S)SC2=NC(=O)C3(NN21)c1ccccc1-c1ccccc13 | -10%
COC(=O)c1ccc(OC)cc1 | -1%
Cc1ccc(/C=C2\CN(C)CC3=C2NC(=S)NC3c2ccc(C)cc2)cc1 (stereo not given) | 18%
O=C1NC(=O)/C(=C/C=C/c2ccccc2)S1 | 27%
Nc1ccc(Cc2ccc(N)cc2[N+](=O)[O-])c([N+](=O)[O-])c1 | 5%
COc1ccccc1/C=C\C(=O)c1ccccc1 | -4%
NNC(=S)NN/C=C(\C=Nc1ccccc1)[N+](=O)[O-] | -17%
CCCCCCCCCCCCCCCCCO | -1%
COc1cc(C(c2cc3c(cc2O)OCO3)N2CCOCC2)cc(OC)c1OC (stereo not given) | 4%
O=C1OCc2cccc3cccc1c23 | 8%
CSC(=S)NNC(C)c1nccc2ccccc12 (stereo not given) | -8%

Compound | growth inhibition
N#Cc1c(Cl)nc2ccccc2c1N=[N+]=[N-] | 6%
CC(C)(C)CC(C)(C)c1ccc(OCCSC(=N)N)cc1 | 99% (active)
COC1CCC(O)C(CO)O1 (stereo not given) | 100% (active)
CC(=O)N(C1=C(Cl)C(=O)c2ccccc2C1=O)c1ccc(Cl)cc1 | 95% (active)
Cc1nc(N2N=C(c3ccc(Cl)cc3)CCC2=O)sc1[N+](=O)[O-] | 12%
Cn1c2c(c3ccccc31)CCN1C[C@@H]3CCCC[C@H]3C[C@@H]21 | 6%
Cn1cc(NC(=O)Nc2cc(C(=O)Nc3cc(C(=O)Nc4ccc5cc(S(=O)(=O)O)cc(S(=O)(=O)O)c5c4)n(C)c3)n(C)c2)cc1C(=O)Nc1cc(C(=O)Nc2ccc3cc(S(=O)(=O)O)cc(S(=O)(=O)O)c3c2)n(C)c1 | 33%
CC(=O)Oc1c(Cl)cc(Cl)cc1C(c1cc(Cl)cc(Cl)c1OC(C)=O)C(Cl)(Cl)Cl | -10%
CCCCCc1ccc2cc(C(=O)O)[nH]c2c1 | -1%
C/C(=N/O)c1cc([N+](=O)[O-])c(O)cc1O | -6%
CCOC(=O)CNC(=O)Sc1ccc(C(C)(C)C)cc1C | 19%
S=C(N/N=C1\C=Cc2ccccc2C1)N/N=C1\C=Cc2ccccc2C1 | 2%
Cc1cccc(Nc2c3c(nc4ccccc24)CCCCC3)c1 | -3%
Cc1ccc(NS(=O)(=O)c2ccc(C)cc2)cc1 | -6%
CCOC(=O)C(=CNC(=S)Nc1c(CC)cccc1C(C)(C)C)C(=O)OCC | 1%
COC1/C=C/OC2(C)Oc3c(C)c(OC(C)=O)c4c(c3C2=O)C(=O)C=C(NC(=O)/C(C)=C\C=C\C(C)C(O)C(C)C(O)C(C)C(OC(C)=O)C1C)C4=O (stereo not given) | 3%
O=C(O)c1ccc(/C=C2\COc3ccccc3C2=O)cc1 | 5%
Cc1c2c(c(C)c3ccncc13)S(=O)(=O)c1ccccc1-2 | 39%
Oc1c(Cl)cc(Cl)c2cccnc12 | 27%
Cc1ccc(S(=O)(=O)Nc2ccc3c(c2)C(=O)c2ccccc2-3)cc1 | -5%
